Screening data deposited in PubChem by National Center for Advancing Translational Sciences (NCATS).
HT1080 IDH1KD tx: qHTS for induction of synthetic lethality in tumor cells producing 2HG: qHTS for the HT-1080-IDH1KD cell line; actives 2% (n = 360,000); Potency, µM (series often up to 46.1 µM), without a hit: at the top dose activity, negative = toxicity, hits mostly cytotoxic; HT-1080 IDH1 knockdown viability, ATP luminescence, 48 h;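 note: 0% = DMSO wells and -100% = cell-free medium wells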
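% activity derives from luminescence (CellTiter-Glo), normalised to DMSO and no-cell wells. HT-1080-IDH1KD cells, 750/well, had 48 h compound exposure at 37 °C.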
TGFb inhibitor: qHTS for Inhibitors of TGF-b. HepG2 CAGA-GFP TGF-b/SMAD3 reporter, GFP fluorescence, 18 h; TGF-beta stimulated, 500 pg/mL final. Potency, µM (titrated, usually from 46.1 µM), for the others: at the top dose activity, negative = inhibition, actives largely listed as inhibitors. AID 588855, 2011. actives 1.2% (n = 410,000); note: % is set by controls: 0 for no effect and ±100 for the full control effect; nearly all actives have a fitted effect of over 65% in size
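Inhibition of TGF-beta-driven CAGA-GFP reporter expression in HEPG2 cells is measured by cellular GFP fluorescence after 18 h stimulation with 500 pg/mL recombinant TGF-beta in 1% FBS medium at 37 degrees C.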
DT40 TDP1 CPT: qHTS for Inhibitors of human tyrosyl-DNA phosphodiesterase 1 (TDP1): qHTS in cells in presence of CPT; actives 12% (n = 420,000); Potency, µM (titrated, usually from 46.2 µM), for the others: at the highest dose activity change, negative = growth inhibition, most hits filed as inhibitors; chicken DT40 Tdp1-/-;hTDP1 cells + 20 nM CPT, ATP luminescence, 48 h; note: % is set by controls: 0 for no effect and ±100 for the full control effect; nearly all actives have a fitted effect of over 55% in size
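Cell growth measured by CellTiter-Glo luminescence after a minimum 48 h, 37 C compound exposure with 20 nM CPT in Tdp1-knockout DT40 cells stably expressing hTDP1, seeded 400/well; qHTS titration format.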
HT1080NT lethal: qHTS for induction of synthetic lethality in tumor cells producing 2HG: qHTS for the HT-1080-NT fibrosarcoma cell line. Potency, µM (titrated, usually from 46.1 µM), for inactives: top-dose activity, negative = less viability, actives largely listed as cytotoxic. HT-1080-NT fibrosarcoma viability, CellTiter-Glo ATP luminescence, 48 h. actives 1.6% (n = 360,000);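 note: NT is the 2HG producing partner of a matched IDH1 knockdown line; 0% = DMSO-treated cells and -100% = media-only wells without cells; nearly all actives have a fitted effect of over 55% in size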
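Compounds were tested in concentration-response format on HT-1080-NT cells for 48 hours at 37 degrees C. Cell viability came from CellTiter-Glo luminescence; curves were classified by r2, response magnitude and activity.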
TDP1 cell noCPT: qHTS for Inhibitors of human tyrosyl-DNA phosphodiesterase 1 (TDP1): qHTS in cells in absence of CPT. DT40 Tdp1-/- hTDP1 cells, no CPT, ATP luminescence, 48 h. actives 15% (n = 420,000). Potency, µM (doses to about 46.2 µM), inactives show at the top dose activity change, negative = growth inhibition, actives largely listed as inhibitors; note: % is set by controls: 0 for no effect and ±100 for the full control effect; nearly all actives have a fitted effect of over 55% in size
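Chicken DT40 Tdp1-/- cells complemented with human TDP1, screened without camptothecin (DMSO vehicle only), 400 cells/well. Compounds pin-transferred, cells incubated at 37 °C for at least 48 hr. Growth read as ATP-dependent luminescence (CellTiter-Glo, 30 min at RT).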
HepG2 tox: qHTS for Inhibitors of TGF-b: Cytotox Counterscreen | actives 0.76% (n = 410,000) | Potency, µM (series often up to 46.1 µM), inactives show at the highest dose activity change, negative = cytotoxicity, most hits filed as cytotoxic | HepG2 CAGA-GFP viability, ATP luminescence, 18 h
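CellTiter-Glo luminescence gave cytotoxicity after 18 hours at 37 degrees C. The cells were HepG2 CAGA-GFP in 1% FBS DMEM, stimulated with 500 pg/mL TGF-beta after compound addition. %Activity was normalised to no-cell wells (complete cell-killing) and DMSO (no toxicity), and curves were fitted and classified.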
* = called active by the depositor; [ ] = another dose, or the depositor's remark. Only some compounds are listed: those with a hit (about 17% of all), similar ones and a draw of the others. Calls come from the whole dose curve; as a rule, active = well fitted curve in the direction sought with a large enough effect; inconclusive = small, poorly fitted or top-dose-only effect, or another doubt; inactive = no such curve, though single readings can be large; an effect the other way counts as inactive or inconclusive. Potency is the fitted concentration of half-maximal effect.

`CC(C)CC(c1nnnn1Cc1ccc2c(c1)OCO2)N1CCC(C(N)=O)CC1` (configuration not stated) gave HT1080 IDH1KD tx 8.4%, TGFb inhibitor 9.9%, DT40 TDP1 CPT -4.6%, HT1080NT lethal 19.3%, TDP1 cell noCPT -1.8% and HepG2 tox 16.9%.
For CC(C)(C)OC(=O)N(CCc1ccccc1)Cc1ccccc1OCc1cccc(NC(=O)C2CCC2)c1 the results were HT1080 IDH1KD tx -1.4%, TGFb inhibitor inconclusive, DT40 TDP1 CPT 16.4µM*, HT1080NT lethal -3.5%, TDP1 cell noCPT 13µM* and HepG2 tox -1.4%.
`CCOC(=O)c1cnc(-n2cc(C)cn2)nc1Nc1ccccc1OCC` gave HT1080 IDH1KD tx 4.6%, TGFb inhibitor -11.8%, DT40 TDP1 CPT 10.3µM*, HT1080NT lethal 18.5%, TDP1 cell noCPT 6.51µM* and HepG2 tox 5.0%.
`Cn1nnnc1Sc1ncnc2scc(-c3ccc4c(c3)OCO4)c12` gave TGFb inhibitor inconclusive and HepG2 tox 2.6%.
CCCCn1c(=O)[nH]c(=O)c2c1nc(-c1cc(Br)ccc1OC)n2C was read as HT1080 IDH1KD tx 1.9%, TGFb inhibitor -2.1%, DT40 TDP1 CPT -2.5%, HT1080NT lethal 1.8%, TDP1 cell noCPT inconclusive and HepG2 tox 1.4%.
`CC(=O)OCC1OC(n2ccc(=O)[nH]c2=O)C(O)C1O` (configuration not stated) gave HT1080 IDH1KD tx 15.6%, TGFb inhibitor 7.3%, DT40 TDP1 CPT 2.2%, HT1080NT lethal 12.1%, TDP1 cell noCPT -21.0% and HepG2 tox -7.9%.
CCC(=O)N(CC)C1=C(O)c2ccccc2C(=O)C1=O was read as HT1080 IDH1KD tx inconclusive, TGFb inhibitor -4.8%, DT40 TDP1 CPT 4.61µM*, HT1080NT lethal -13.7%, TDP1 cell noCPT 8.2µM* and HepG2 tox -28.0%.
O=C(O)[C@H](Cc1ccccc1)NC(=O)N1CCN(c2cccc(C(F)(F)F)c2)CC1 was read as HT1080 IDH1KD tx -2.2%, TGFb inhibitor 25.6%, DT40 TDP1 CPT -6.8%, HT1080NT lethal 0.2%, TDP1 cell noCPT -11.3% and HepG2 tox 4.2%.
Screening CC(C)NC(=O)c1cc(C2CCCCN2C(=O)c2cc(C(C)(C)C)nn2C)on1 (configuration not stated) returned HT1080 IDH1KD tx -1.7%, TGFb inhibitor -2.2%, DT40 TDP1 CPT inconclusive, HT1080NT lethal 9.3%, TDP1 cell noCPT 13µM* and HepG2 tox -4.9%.
CN(C)CCN(C(=O)/C=C/c1cccs1)c1nc2ccc(F)cc2s1 was read as HT1080 IDH1KD tx inconclusive, TGFb inhibitor inconclusive, DT40 TDP1 CPT 20.6µM*, HT1080NT lethal inconclusive, TDP1 cell noCPT 18.4µM* and HepG2 tox -54.5%.
Cc1ccc(C(=O)Nc2sc3c(c2C(=O)O)CCCC3)o1 was read as HT1080 IDH1KD tx inconclusive, TGFb inhibitor 10.7%, DT40 TDP1 CPT inconclusive, HT1080NT lethal inconclusive, TDP1 cell noCPT inconclusive and HepG2 tox -22.8%.
`COCCNC(=S)N/N=C(\C)c1cccc(OC)c1` gave HT1080 IDH1KD tx 13.3%, TGFb inhibitor inconclusive, DT40 TDP1 CPT 13.2%, HT1080NT lethal 2.2%, TDP1 cell noCPT 11.4% and HepG2 tox -19.2%.
`O=C(CNC(=O)c1ccc(Br)o1)NNC(=O)c1ccc(Br)cc1` gave HT1080 IDH1KD tx 8.3%, TGFb inhibitor 7.4%, DT40 TDP1 CPT -2.4%, HT1080NT lethal 10.7%[9.24 µM], TDP1 cell noCPT 7.5% and HepG2 tox -3.6%.
`CCNC(=O)C1(C)CCCN(Cc2ccc3ccccc3c2Br)C1` (configuration not stated) gave HT1080 IDH1KD tx inconclusive, TGFb inhibitor inconclusive, DT40 TDP1 CPT inconclusive, HT1080NT lethal inconclusive, TDP1 cell noCPT 18.4µM* and HepG2 tox -32.8%.
COc1ccc(N2CCN(C(=O)c3ccc(CS(=O)c4cccc(Cl)c4)o3)CC2)cc1 (configuration not stated) was read as HT1080 IDH1KD tx -24.6%, TGFb inhibitor -1.9%, DT40 TDP1 CPT 16.4µM*, HT1080NT lethal -17.4%, TDP1 cell noCPT 14.6µM* and HepG2 tox -9.3%.
`Cc1ccccc1C(=O)Nc1ccccc1-c1nnn(CC(=O)Nc2ccc3c(c2)OCCO3)n1` gave HT1080 IDH1KD tx -16.1%, TGFb inhibitor -13.9%, DT40 TDP1 CPT 23.1µM*, HT1080NT lethal -23.1%, TDP1 cell noCPT 14.6µM* and HepG2 tox -36.4%.
`Cc1ccc(Nc2nc(NCCO)nc3c2cnn3C)cc1Cl` gave HT1080 IDH1KD tx -0.6%, TGFb inhibitor -28.6%, DT40 TDP1 CPT 20.6µM*, HT1080NT lethal -9.7%, TDP1 cell noCPT 14.6µM* and HepG2 tox -38.2%.
Cc1cccc(NC(=O)CSCC(=O)Nc2sccc2C#N)c1 was read as HT1080 IDH1KD tx -0.2%, TGFb inhibitor -2.1%, DT40 TDP1 CPT 17.7%, HT1080NT lethal 0.8%, TDP1 cell noCPT -27.2% and HepG2 tox 2.4%.
CCc1nc2ccc(C(=O)NCCCn3ccnc3)cn2c1N(C)Cc1ccc(OC)cc1 was read as HT1080 IDH1KD tx 13.7%, TGFb inhibitor 5.7%, DT40 TDP1 CPT inconclusive, HT1080NT lethal 10.1%, TDP1 cell noCPT 14.6µM* and HepG2 tox -11.4%.
For COc1ccc(-c2csc(NC(=O)C3CCCO3)n2)cc1 (configuration not stated) the results were HT1080 IDH1KD tx 15.6%, TGFb inhibitor inconclusive, DT40 TDP1 CPT inconclusive, HT1080NT lethal 7.5%, TDP1 cell noCPT 20.6µM* and HepG2 tox -5.0%.
Screening CC1=CC(C)(C)N(C(=O)c2ccccc2)c2ccccc21 returned HT1080 IDH1KD tx 9.8%, TGFb inhibitor inconclusive, DT40 TDP1 CPT -1.1%, HT1080NT lethal 11.9%, TDP1 cell noCPT -11.6% and HepG2 tox -5.2%.
For Cc1cc(=O)c2c(=O)[nH][nH]c2[nH]1 the results were HT1080 IDH1KD tx 5.6%, TGFb inhibitor 8.4%, DT40 TDP1 CPT 16.9%, HT1080NT lethal -1.5%, TDP1 cell noCPT -18.8% and HepG2 tox 0.4%.
Screening CCOc1c(Br)cc(CNc2ccc(N3CCOCC3)cc2)cc1OC returned HT1080 IDH1KD tx -15.8%, TGFb inhibitor inconclusive, DT40 TDP1 CPT inconclusive, HT1080NT lethal -4.2%, TDP1 cell noCPT inconclusive and HepG2 tox -27.7%.
Screening CCc1nc2ccc(C(=O)NCc3cc(OC)ccc3OC)cc2nc1CC returned TGFb inhibitor 2.5%, DT40 TDP1 CPT 16.4µM*, TDP1 cell noCPT inconclusive and HepG2 tox 1.1%.
